Molecules are shown by their SMILES. Records with an inconclusive call do not appear. A call without a number means that no potency is given here. Active and inactive are the calls of the source. Unless noted, calls follow the shape of the full dose curve.

Chain of Tumor necrosis factor (Homo sapiens) (P01375 whole entry, looked up): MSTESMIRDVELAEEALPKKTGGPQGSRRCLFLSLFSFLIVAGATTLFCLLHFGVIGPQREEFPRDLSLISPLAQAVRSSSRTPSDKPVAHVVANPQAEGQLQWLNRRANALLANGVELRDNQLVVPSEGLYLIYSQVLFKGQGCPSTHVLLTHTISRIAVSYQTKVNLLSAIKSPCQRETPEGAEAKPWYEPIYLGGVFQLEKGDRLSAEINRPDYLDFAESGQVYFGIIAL

System in the first test: not listed separately
The test is described as follows: qHTS assay for small molecule disruptors of the mitochondrial membrane potential - 1 hr assay (AID 651754). Also: nearly all actives have a fitted effect of over 35% in size. The following applies: series mostly up to 92.2 µM. The gist of the method:
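Steps: seed HepG2 cells and let attach overnight; pin-transfer compound or vehicle; incubate 1 hr at 37C; add Mito-MPS dye for 30 min; read two-channel fluorescence for monomer and aggregate forms.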
Take `CCOCN(C(=O)CCl)c1c(C)cccc1CC`: the Potency result was “inactive”.
Turning to `ClC1=C(Cl)C2(Cl)C3C4C=CC(C4)C3C1(Cl)C2(Cl)Cl` (stereo not given), the Potency result was “inactive”.
Consider `O=C(O)COc1ccc(Cl)cc1Cl`, for which the Potency result was “inactive”.
Still for that read-out and setting: in the case of `COC(=O)NC(=S)Nc1ccccc1NC(=S)NC(=O)OC` it was “inactive”.
As for `COP(=S)(OC)Oc1ccc([N+](=O)[O-])cc1`, the Potency entry was “inactive”.
Take `ClC1=C(Cl)C2(Cl)C3C(Cl)C=CC3C1(Cl)C2(Cl)Cl` (stereo not given): the Potency entry was “inactive”.
In the case of `CNC(=O)O/N=C/C(C)(C)SC`, the Potency entry is “inactive”.
Same read-out and setting: in the case of `c1ccc(N=Nc2ccccc2)cc1` it was “inactive”; in that of `CCc1cccc(CC)c1N(COC)C(=O)CCl`, “inactive”.

System in another test: not listed separately
The test is described as follows: qHTS assay for small molecule disruptors of the mitochondrial membrane potential - 5 hr assay (AID 651755). Also: nearly all actives have a fitted effect of over 40% in size. The following applies: JC-1-type ratio dye; series mostly up to 92.2 µM. The gist of the method: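 HepG2 cells, attached overnight at 37C, were exposed to compound or DMSO for 5 hr at 37C, 5% CO2. Mito-MPS dye was then added for 30 min, and fluorescence read at 490/535 nm (monomers) and 540/590 nm (aggregates).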
(qHTS replaces the single test concentration by a dilution series.)
`ClC1=C(Cl)C2(Cl)C3C4CC(C5OC45)C3C1(Cl)C2(Cl)Cl` (stereo not given): the Potency entry was “inactive”.
For `CCOCN(C(=O)CCl)c1c(C)cccc1CC`, the Potency entry is “inactive”.
On the same count and under the same terms, in the case of `ClC(Cl)=C(c1ccc(Cl)cc1)c1ccc(Cl)cc1` it was “inactive”; in that of `ClC1=C(Cl)C2(Cl)C3C4C=CC(C4)C3C1(Cl)C2(Cl)Cl` (stereo not given), “inactive”; in that of `O=C(O)COc1ccc(Cl)cc1Cl`, “inactive”.
Take `COC(=O)NC(=S)Nc1ccccc1NC(=S)NC(=O)OC`: the Potency entry was “inactive”.
On the same count and under the same terms, in the case of `COP(=S)(OC)Oc1ccc([N+](=O)[O-])cc1` it was “inactive”; in that of `ClC1=C(Cl)C2(Cl)C3C(Cl)C=CC3C1(Cl)C2(Cl)Cl` (stereo not given), “inactive”; in that of `CNC(=O)O/N=C/C(C)(C)SC`, “inactive”.
Take `c1ccc(N=Nc2ccccc2)cc1`: the Potency entry was “inactive”.
For `CCc1cccc(CC)c1N(COC)C(=O)CCl`, the Potency entry is “inactive”.

In the next test the target is Tumor necrosis factor (Homo sapiens) (UniProt P01375). As to the kind of experiment: qHTS assay to identify small molecules that stimulate Tumor Necrosis Factor-alpha (TNF-alpha) secretion (AID 651757; active = well fitted curve in the direction sought with a large enough effect in the signal ratio; the % refers to the signal ratio). The following applies: Human cells, HTRF 665/615 ratio; series mostly up to 92.2 µM. The gist of the method:
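Secreted TNF-alpha from compound-treated THP-1 cells (17 hrs, 37 C) was quantified with a homogeneous time-resolved fluorescence antibody assay.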
For the molecule `CCNc1nc(Cl)nc(NC(C)C)n1`, the result was inactive.
The same measure, in the same setting: in the case of `ClC1=C(Cl)C2(Cl)C3C4CC(C5OC45)C3C1(Cl)C2(Cl)Cl` (stereo not given) it was “inactive”.
In the case of `CCOCN(C(=O)CCl)c1c(C)cccc1CC`, the result was inactive.
In the case of `ClC(Cl)=C(c1ccc(Cl)cc1)c1ccc(Cl)cc1`, the outcome was inactive.
In the case of `ClC1=C(Cl)C2(Cl)C3C4C=CC(C4)C3C1(Cl)C2(Cl)Cl` (stereo not given), the result was inactive.
Regarding `O=C(O)COc1ccc(Cl)cc1Cl`, the result was inactive.
In the case of `COC(=O)NC(=S)Nc1ccccc1NC(=S)NC(=O)OC`, the outcome was inactive.
On to `C/C=C/c1ccc2c(c1)OCO2`, for which the result was inactive.
Take `COP(=S)(OC)Oc1ccc([N+](=O)[O-])cc1`: the result was inactive.
Same read-out and setting: with `O=S1OCC2C(CO1)C1(Cl)C(Cl)=C(Cl)C2(Cl)C1(Cl)Cl` (stereo not given) the entry was “inactive”; with `C=CCc1ccc(OC)cc1`, “inactive”; with `ClC1=C(Cl)C2(Cl)C3C(Cl)C=CC3C1(Cl)C2(Cl)Cl` (stereo not given), “inactive”.
For `CNC(=O)O/N=C/C(C)(C)SC`, the outcome was inactive.
Consider `c1ccc(N=Nc2ccccc2)cc1`, for which the outcome was inactive.
In the case of `CCc1cccc(CC)c1N(COC)C(=O)CCl`, the outcome was inactive.

Values taken from PubChem BioAssay (NCATS).
